The results in this text go back to PubChem BioAssay (NCI).

Values joined by “and” are separate entries in the source; they are usually repeats but may differ in a detail not shown here. Equal entries are not always repeated. The panel holds about 79,000 compounds, 15% with a hit somewhere; the sample as a whole holds those more often. Values without a mark were called inactive. No stated cut-off is given here; in the data, active means growth inhibition above about 70%; inactive means the rest.

This assay is described as follows: NCI Yeast Anticancer Drug Screen. Data for the rad50 strain (AID 155).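 Further: 0% = growth of vehicle-only cultures of the same strain.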 The settings on record: S. cerevisiae rad50 strain growth inhibition, stronger effect = higher value; at 50.0 µM unless noted. The method in brief: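 Compounds were tested on a yeast strain with an engineered DNA damage repair alteration; the reported value is growth inhibition normalised to vehicle treatment.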
Consider `CNC(=S)NCOCCOC(C)=O`, for which the growth inhibition is 6.75%. With `O=C(Cc1ccccc1)CC(CC(=O)Cc1ccccc1)c1ccccc1` the figure was 31%; with `O=CC(CO)C(C=O)n1ncc2ccccc21` (stereo not given), 30.2%; with `[CH3][Sn]([CH3])([S]P(=S)(c1ccccc1)c1ccccc1)[S]P(=S)(c1ccccc1)c1ccccc1`, 25.1%. Take `N=c1oc(-c2ccccc2)cc2ccccc12`: the growth inhibition is 29.8%.

As to `COc1cc(OC)c2c(c1)OC(c1cccnc1)C(c1ccccc1)C2=O` (stereo not given), the growth inhibition is -5.2%. As for `O=C1C=CC(=Nc2ccc3c(c2)-c2ccccc2C3)O1`, the growth inhibition was 3.2%. In the case of `COC(=O)Nc1ccc(Cc2ccc(NC(=O)OC)cc2)cc1`, the growth inhibition is 26.1%. `Cc1nc(N(C)C)oc(=O)c1CCc1ccccc1`: the growth inhibition was -5.8%.

On to `CCN(CC)c1ccc(N=Nc2ccc(-c3nc4cccnc4o3)cc2)cc1`, for which the growth inhibition is -21.4%.

`CCCCCCCCCCCCCCCCCC(=O)CBr`: the growth inhibition is 14%. With `C(=Nc1cccc2ccccc12)c1cccs1` the figure was -8.95%; with `COC(=O)c1ccccc1-c1ccccc1C(=O)O`, 1.2%; with `C#CCOC(=O)Nc1ccccc1`, 21.6% and 1.85%.

Turning to `CC1=Nc2ccc([N+](=O)[O-])cc2C1(C)C`, the growth inhibition was -0.35%.

Consider `CCOC(Cn1ccc[n+]1CC(=O)c1ccccc1)OCC`, for which the growth inhibition was 0.9%. The same measure for `Cc1nc(C(N)=S)sc1C(=O)C/C(=N/N)C(=O)Nc1ccc(Cl)cc1`: 2.05%. With `Cc1nc(CO)c(-c2ccc([N+](=O)[O-])cc2)o1`, the growth inhibition was 0.4%. On to `CCOC(=O)C1=C(O)C[C@]2(O)C3CC=C(C)[C@@H]4CCO[C@](OC)(C[C@H]2C1)[C@]34C(=O)OC` (stereo not given in full), for which the growth inhibition is 1%.

For the compound `CN1CC(c2ccccc2)C(O)(C2(c3ccccc3)CN(C)CC(c3ccccc3)C2=O)C(c2ccccc2)C1` (stereo not given), the growth inhibition was 5.7%. `COc1ccc(C(=O)CN2CCN(c3ccccc3)CC2)cc1`: the growth inhibition was 14.7%. `COc1ccc2c(c1)OC[C@@H]1c3cc(NS(=O)(=O)c4ccccc4)cc(OCc4ccccc4)c3O[C@H]21`: the growth inhibition was -16.4%. Turning to `CN(C)Cc1cc(C(=O)/C=C/c2ccc(Cl)c(Cl)c2)cc(CN(C)C)c1O`, the growth inhibition is -1.95%. With `N#Cc1c(-c2ccc(Cl)cc2)c(-c2ccc(Cl)cc2)nn(CCOC(=O)CCC(=O)OCCn2nc(-c3ccc(Cl)cc3)c(-c3ccc(Cl)cc3)c(C#N)c2=O)c1=O`, the growth inhibition was -11.7%. Regarding `CN(C)C(=O)C(c1ccccc1)C(c1ccccc1)N(C)C=O` (stereo not given), the growth inhibition was -3.5%. The same measure for `Cc1ccc(S(=O)(=O)NC(=O)NNc2ccc(F)cc2)cc1`: 2.5%. For `CCSc1[nH]c(Nc2nc(-c3ccccc3)n(-c3ccccc3)n2)c(C(N)=O)c1C(N)=O`, the growth inhibition is -16.9%. With `CO[C@@H]1C2=CC=CC=C[C@H]2n2c(=O)n(-c3ccccc3)c(=O)n21` the figure was -10.2%; with `Cn1nc(-c2ccccc2)c(C(=O)/C=C/c2ccccc2)c(N2CCCCC2)c1=O`, -27.9%; with `CC(=O)[C@@]1(O)CC[C@H]2[C@@H]3CC[C@@H]4C[C@H](O)CC[C@]4(C)[C@H]3[C@H](O)C[C@@]21C`, -9.8%. Regarding `COc1ccc(/C(C)=N/NC(=O)c2ccncc2)cc1OC`, the growth inhibition was -9.6%.

Turning to `CCCCCCCCSC(=N)N`, the growth inhibition was 23.9%. As to `O=C(NO)/C(CC(=O)c1cccc(O)c1)=N\O`, the growth inhibition was -7.05%. The same measure for `CN(C)c1ccc(/C=C2\C(=O)/C(=C\c3ccc(N(C)C)cc3)c3ccccc32)cc1`: 2.95%; for `CCS(=O)(=O)c1ccc(NC(=O)OC2CCC3(C)C(=CCC4C3CCC3(C)C(C(C)CCCC(C)C)CCC43)C2)cc1` (stereo not given): 21.5%. Turning to `O=C1CC(Br)C(c2ccccc2)(c2ccccc2)O1` (stereo not given), the growth inhibition was 32.2%. Consider `O=C(OCC1OCOC2C(COC(=O)c3ccccc3)OCOC12)c1ccccc1` (stereo not given), for which the growth inhibition is 9.05%.

In the case of `O=[N+]([O-])c1ccc(N(CCO)CCO)cc1`, the growth inhibition is 1.05%. As for `Cc1ccc(NC(=O)C(=O)CC(=O)c2sc(Nc3c(C)cccc3C)nc2C)cc1C`, the growth inhibition was 13.4%. On to `COC1CCC(/C=C(\C#N)C2CCC(C)CC2)CC1` (stereo not given), for which the growth inhibition was 18.3%.
